Assay results as given in PubChem BioAssay AID624330 (Southern Research Specialized Biocontainment Screening …, 2012).
Screen size: about 340,000 compounds; about 2,100 (0.62%) were called active.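 How the source made its calls: active means first-screen hits whose inhibition reached a set limit at any dose in the follow-up dose series; inconclusive means inhibition above the set first-screen limit but never retested; inactive means the rest.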 These entries were drawn from the full list. Potency and affinity values are given separately.

Target: Rac GTPase-activating protein 1 (Homo sapiens) (UniProt Q9H0H5)
Assay: MgcRacGAP GTPase-activating activity inhibitors, confirmation, biochemical, ADP Hunter fluorescence, primary and confirmatory (AID 624330);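 further: fluorescence reports GDP produced by GAP-driven GTP hydrolysis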
Details: MgcRacGAP-stimulated Rac1 GTP hydrolysis, at 30 µM, hits give high values, GST-tagged Rac1 F28L mutant substrate

Chain of Rac GTPase-activating protein 1 (Homo sapiens) (Q9H0H5 whole entry, looked up): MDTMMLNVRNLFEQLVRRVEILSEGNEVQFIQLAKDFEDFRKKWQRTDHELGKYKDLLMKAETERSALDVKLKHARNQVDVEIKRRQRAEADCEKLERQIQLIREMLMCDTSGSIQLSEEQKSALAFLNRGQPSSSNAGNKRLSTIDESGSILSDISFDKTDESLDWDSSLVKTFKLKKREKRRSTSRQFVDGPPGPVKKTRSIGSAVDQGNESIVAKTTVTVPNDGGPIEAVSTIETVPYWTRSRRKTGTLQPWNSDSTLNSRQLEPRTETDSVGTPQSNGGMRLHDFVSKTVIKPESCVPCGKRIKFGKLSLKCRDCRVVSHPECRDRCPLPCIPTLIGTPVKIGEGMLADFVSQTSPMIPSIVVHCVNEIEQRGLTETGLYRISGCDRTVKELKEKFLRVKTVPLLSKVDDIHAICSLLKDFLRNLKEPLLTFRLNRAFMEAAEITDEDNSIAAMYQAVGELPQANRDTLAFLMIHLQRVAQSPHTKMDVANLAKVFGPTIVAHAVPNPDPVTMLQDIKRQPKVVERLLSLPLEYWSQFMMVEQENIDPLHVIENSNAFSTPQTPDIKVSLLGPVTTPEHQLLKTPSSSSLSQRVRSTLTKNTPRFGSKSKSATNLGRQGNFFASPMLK

inhibition, inactive:
O=C(O)c1ccc(S(=O)(=O)NN=Cc2c[nH]c3ccccc23)cc1 14.2%, COc1ccc2c(/C=N/NS(=O)(=O)c3ccc(C)cc3)c[nH]c2c1 11.2%, O=C(O)c1cc(N/N=C/c2c[nH]c3ccccc23)ccc1Cl 23.8%, COc1ccc(C(=O)N/N=C/c2c[nH]c3ccccc23)cc1 16.4%, COc1ccc(S(=O)(=O)N2CCCCC2)cc1NC(=O)CCc1cc(OC)c(OC)c(OC)c1 2.57%, O=C(COC(=O)Cc1c(Cl)cccc1Cl)Nc1ccccc1-c1ccccc1 1.56%, O=C(O)C1CC(c2ccccc2)=Nc2ccccc2S1 (stereo unspecified) 6.83%, CC1(C)CC(=O)C(Sc2ccccc2)=C(O)C1 -4.47%, CCOC(=O)Nc1ccc2c(c1)nc1n2CCN(CCOC)C1 8.24%, NS(=O)(=O)c1ccc(NC(=O)CSc2nc3c(c(=O)[nH]2)CCCC3)cc1 6.37%, COc1ccc(CNC(=O)CN2CCN(c3ccc(F)cc3)CC2)cc1 6.2%, CCN(CC(=O)NCc1ccc(F)cc1)C(=O)CN1CCN(c2ccccc2OC)CC1 2.73%, CCOc1ccccc1NC(=O)Cn1cnc2c(cnn2-c2ccc(C)c(C)c2)c1=O 9.09%, CC[C@@]1(C(=O)OC)N[C@H](CN(C)C(=O)c2ccc(F)cc2)[C@@H]2C(=O)N(Cc3ccccc3)C(=O)[C@@H]21 1.15%, CC(C)Cc1nnc(NC(=O)CCC(=O)NCCc2ccc(Cl)cc2)s1 4.94%, C[C@]12CC[C@@H]3c4ccc(O)cc4CC[C@H]3[C@@H]1CCC2=O 9.39%, CC12CCC3c4ccc(O)cc4CCC3C1CCC2=O (stereo unspecified) 5.82%, CC(O)Cn1c(N2CCCC2)nc2c1c(=O)[nH]c(=O)n2C (stereo unspecified) 4.91%, c1cncc(-c2nc3ccccc3[nH]2)c1 3.11%, Cc1nc2ccc(-c3nc4ccccc4[nH]3)cc2[nH]1 22.2%, O=[N+]([O-])c1ccc2nc(C3CCCCC3)[nH]c2c1 6.17%, Cc1nc2ccc(-c3nc4cc(N)ccc4o3)cc2[nH]1 4.01%, c1cncc(-c2nc3cc4ccccc4cc3[nH]2)c1 21.6%, Clc1ccc(-c2nc3ccncc3[nH]2)cc1 -13.9%, Cc1ccc2nc(C3CCCCC3)[nH]c2c1 9.42%, O=[N+]([O-])c1ccc2nc(-c3ccc(Cl)cc3)[nH]c2c1 9.26%, C=CCNC(=S)NNC(=O)c1ccc2c(c1)OCO2 4.79%, CC(NC(=O)C(=O)N1CCOCC1)C(c1cccs1)N1CCN(c2ccccc2)CC1 (stereo unspecified) 11%, CC1CCCN(C(=O)C2CCN(S(=O)(=O)c3ccc4c(c3)CC(C)N4C(=O)C3CC3)CC2)C1 (stereo unspecified) -0.15%, COc1ccc(CNC(=O)C(NS(=O)(=O)c2ccc3c(c2)CCCN3C(C)=O)C(C)C)cc1 (stereo unspecified) 6.24%, COc1cccc(CNC(=O)CCS(=O)(=O)c2ccc3c(c2)NC(=O)CS3)c1 6.72%, O=C1c2ccccc2NC(c2ccccn2)N1c1ccccc1F (stereo unspecified) 6.7%, O=C(NC1CCCCC1)c1cc(S(=O)(=O)N2CCCC2)ccc1Cl 9.3%, CCOC(=O)COc1nc(OC)nc(N2CCOCC2)n1 13%, Nc1ccc2nc(-c3cccc(-c4nc5ccc(N)cc5[nH]4)c3)[nH]c2c1 25.9%, Nc1ccc2nc(C(F)(F)F)[nH]c2c1 7.12%, Nc1ccc(-c2nc3ccccc3[nH]2)cc1 8.27%, Nc1cccc(-c2nc3ccccc3[nH]2)c1 8.22%, O=C(OCC(=O)N1CCN(C(=O)c2ccco2)CC1)c1sc2cc(F)ccc2c1Cl 3.78%, COC(=O)c1ccc(C(=O)OC)c(NC(=O)CN(C)Cc2cccc(Cl)c2Cl)c1 5.99%, Cc1nc2cc3nc(C)sc3cc2s1 10.8%, O=C(Cc1ccc(Cl)cc1)N/N=C/c1ccccc1 3.03%, O=C(CCc1ccc(O)cc1)NN=Cc1ccc2c(c1)OCO2 28.7%, O=C(Cc1ccc(Cl)cc1)N/N=C/c1cccc(O)c1 -4.31%, COc1ccc(CCC(=O)N/N=C/c2ccc3c(c2)OCO3)cc1 4.06%, O=C(CCC(=O)OCc1ccc([N+](=O)[O-])cc1)Nc1ccc(F)cc1 4.88%, O=C(CC(c1ccccc1)c1ccccc1O)NCCN1CCOCC1 (stereo unspecified) -6.2%, Nc1ccccc1-n1c(=O)n(Cc2ccccc2F)c(=O)c2[nH]cnc21 3.12%, C=CCn1c(SCc2cc(=O)n3cc(C)ccc3n2)nnc1-c1cccc(C)c1 8.24%, CSCC[C@H](NC(=O)OC(C)(C)C)C(=O)N1CCC(C(=O)NCC(=O)Nc2ccc(C)cc2)CC1 -4.04%, COCCNC(=O)c1ccc(-c2csc(C)n2)cc1 3.59%, C[C@@H]1CN([C@H](C)CO)C(=O)c2cc(Br)cnc2O[C@@H]1CN(C)C(=O)C1CCOCC1 8.56%, CNc1nnc(-c2ccncc2)s1 6.68%, CNc1nnc(-c2cccc(N(C)C)c2)s1 4.36%, Cc1cc(OCC(=O)NCC2CCC(C(=O)O)CC2)c2c(C)c(Cc3ccccc3)c(=O)oc2c1 (stereo unspecified) 1.13%, CCCc1cc(=O)[nH]c(SCC(=O)NC)n1 2.55%, CCCCNC(=O)c1ccc(CS(=O)(=O)c2ccc(OC)cc2)o1 -10.9%, CCOc1ccc(S(=O)(=O)Nc2ccc(C(=O)NCC(c3ccc(OC)cc3)N3CCOCC3)cc2)cc1 (stereo unspecified) 5.24%, COc1ccc(CN2CCC(=O)N(CCO)CC2)cc1OC 7.88%, O=C(c1ccco1)N1CCN(Cc2cn[nH]c2-c2ccc(F)cc2F)CC1 -5.62%, Cn1c(=O)[nH]c(Nc2ccccc2)c([N+](=O)[O-])c1=O 5.65%, Cn1c(=O)[nH]c(Nc2ccc(F)cc2)c([N+](=O)[O-])c1=O 8.12%, Cc1ccc(C(=O)NCCCNC(=O)c2ccco2)cc1 4.3%, CN(CC(=O)Nc1c(Cl)cccc1Cl)C(=O)C1CCN(C(=O)Nc2ccccc2)CC1 -1.59%, COc1ccccc1CCC(=O)OCC(=O)Nc1ccc(C(N)=O)cc1 -2.01%, Cc1ccc(S(=O)(=O)N2CCCCC2)cc1NC(=O)CSc1nc(N)cc(=O)[nH]1 4.78%, Cc1c(-c2ccccc2)sc(Br)c1C(=O)N1CCOCC1 2.64%, COC(=O)c1c(N)sc(C(=O)N2CCOCC2)c1C 8.37%, Cc1ccc(N(C(C)C(=O)O)S(=O)(=O)c2cccnc2)cc1 (stereo unspecified) 4.39%, Cc1ccc(C2=NOC(=O)/C2=C\C=C\c2ccccc2)cc1 6.67%, O=C1ON=C(c2ccccc2)/C1=C/c1ccc(-c2ccccc2[N+](=O)[O-])o1 7.69%, COc1ccc(/C=C2\C(=O)ON=C2c2ccccc2)cc1 24.6%, CN(C)/C=C1\C(=O)ON=C1c1ccccc1 11.7%, O=C1ON=C(c2ccccc2)/C1=C\c1ccco1 19.1%, COc1cc([N+](=O)[O-])ccc1-c1ccc(/C=C2\C(=O)ON=C2c2ccccc2)o1 25%, Cc1ccc(C2=NOC(=O)/C2=C\c2ccccc2)cc1 8.59%, O=C1ON=C(c2ccccc2)/C1=C/c1cccnc1 3.82%, Cc1ccc(CNS(=O)(=O)NCc2ccc(Cl)cc2)cc1 0.28%, COc1ccc(N2CCN(C(=O)COC(=O)CCS(=O)(=O)c3ccc(C)cc3)CC2)cc1 20.8%, O=S(=O)(c1ccc2ccccc2c1)N1CCNCC1 11.3%, COc1ccc(CNC(=O)CN(C(=O)CCC(=O)Nc2ccccn2)c2cccc(C)c2C)cc1 6.1%, CCc1nnc(NC(=O)CSc2nnc3ncccn23)s1 4.86%, CC(=O)Nc1cccc(NC(=O)CSc2n[nH]c(-c3ccccc3)n2)c1 2.62%, O=[N+]([O-])c1ccccc1S(=O)(=O)N1CCCc2ccccc21 -4.93%, O=c1cc(O)c2ccc(O)cc2o1 11.2%, O=c1c(O)c(-c2ccccc2)oc2cc(O)cc(O)c12 9.81%, COc1ccc(-c2oc3cc(O)c(OC)c(O)c3c(=O)c2OC)cc1O 26.4%, COc1c(-c2ccc(O)cc2)oc2cc(O)cc(O)c2c1=O 8.09%, O=c1c(-c2ccc(F)cc2)coc2cc(O)ccc12 2.56%, O=c1c(O)c(-c2cc(O)c(O)c(O)c2)oc2cc(O)cc(O)c12 -51.5%, COc1ccc(-c2coc3cc(O)ccc3c2=O)cc1 -1.73%, O=c1c(O)c(-c2ccc(O)c(O)c2)oc2cc(O)cc(O)c12 24.2%, CC1(C)CC(=O)C(N=Nc2ccc3ncsc3c2)=C(O)C1 9.23%, Cc1cc(C)c(/C([O-])=C(/C(=S)Nc2ccc(SC(F)F)cc2)[n+]2ccccc2)cc1C -14.3%, Cc1cc(C(=O)N2CCCC(N3CCN(c4cccc(Cl)c4)CC3)C2)n(C)n1 (stereo unspecified) 9.25%, O=C(COc1ccccc1)N[C@@H]1c2ccccc2CC[C@@H]1OCc1ccccc1 3.68%
